Compound activity: PubChem BioAssay, National Center for Advancing Translational Sciences (NCATS)
Compounds with a hit are over-represented: about 6% of the library has one in this group of screens.
D3 antag: blocks the human D3 dopamine receptor; P35462; D3R cells, DiscoveRx beta-arrestin luminescence, antagonist mode; active compounds read low; max response, negative = inhibition, %; actives 2.5% (n = 360,000); AID 652054; in the data active means max response below about -50%; inconclusive means no clear call, values can overlap the other calls
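Cells plated overnight at 1500 cells/well, then exposed to library compounds with dopamine controls for 90 minutes at 37 degrees C. DiscoveRx reagent added for 30–60 minutes at room temperature; luminescence read, quantitative HTS format.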
D1 ag: human D1 receptor agonism. actives 1% (n = 360,000). AID 504660. activation, % at 2 µM. HEK293 T-REx D1 cells, calcium flux, agonist mode. P21728; in the data active means activation above about 30%
Target sequence (P21728 whole entry, looked up): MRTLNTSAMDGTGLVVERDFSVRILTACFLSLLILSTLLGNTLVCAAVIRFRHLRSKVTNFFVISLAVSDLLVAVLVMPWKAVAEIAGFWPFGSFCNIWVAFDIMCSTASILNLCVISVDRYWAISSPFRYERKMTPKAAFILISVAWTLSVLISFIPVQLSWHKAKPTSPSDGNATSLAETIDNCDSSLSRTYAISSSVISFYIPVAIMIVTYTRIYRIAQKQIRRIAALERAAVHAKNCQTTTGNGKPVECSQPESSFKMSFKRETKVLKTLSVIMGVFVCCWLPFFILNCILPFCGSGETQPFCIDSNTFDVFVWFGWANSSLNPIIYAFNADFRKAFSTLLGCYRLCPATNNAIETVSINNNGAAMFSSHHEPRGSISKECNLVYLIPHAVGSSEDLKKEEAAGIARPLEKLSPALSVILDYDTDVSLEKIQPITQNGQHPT
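Tetracycline-induced HEK293 TREx D1 cells, force-coupled to calcium signalling, were dye-loaded with a no-wash calcium kit. Compound was pin-added after a 10 s baseline. Fluorescence was read kinetically at 1 cycle/s for 180 s, with calcium rises flagged as agonism.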
D1 potentiator: enhances dopamine response at the human D1 receptor | P21728 | HEK293 TREx D1 cells, calcium flux, dopamine EC20 potentiation | potentiation, % at 10 µM | actives 0.036% (n = 360,000); in the data active means potentiation above about 30%
BCR signal inh: blocks chronic active B-cell receptor signaling; actives 0.05% (n = 340,000); ABC-DLBCL IkBa-CBG/CBR reporter, luminescence ratio, 4 h; AID 493014; Potency, µM (doses to about 46.1 µM), actives largely listed as inhibitors; active means well fitted inhibition curve with a large enough effect in the signal ratio, with a control signal flat, not every such curve was filed as active; inconclusive means small, poorly fitted or top-dose-only effect, or effect the other way, or a change in a side signal; the % refers to the signal ratio
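Cell line TMD8 (human ABC DLBCL), stably expressing tet-inducible CBG68-IkBa fusion and CBR; IMDM/0.5% FBS; cpd up to 46 uM; dox induction, 4 h, 37C/5% CO2; dual luminescence; green/red ratio; MG132 control.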
D3 ag: agonists of human D3 dopamine receptor. P35462. D3R DiscoveRx beta-arrestin cells, luminescence, 90 min. max activation, %. actives 0.58% (n = 410,000). AID 652048; in the data active means max activation above about 30%
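Agonist-mode cell screen: cells plated at 1500/well and incubated overnight at 37 °C, then exposed to library compounds for 90 min at 37 °C. Detection reagent was added for 30–60 min at room temperature, and luminescence was read.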
D1 antagonist: human D1 dopamine receptor antagonism; P21728; HEK293 TREx D1 cells, calcium flux, dopamine EC80; active compounds read low; activity change, negative = inhibition, % at 10 µM; actives 3.2% (n = 360,000); AID 504652; in the data active means activity change below about -30%
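Inducible Hek293 Trex D1 cells (tetracycline, overnight, 30 C). Calcium dye 30–90 min RT. Antagonist mode: EC80 dopamine added after 180 s compound read.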
Of the large screens only hits and unclear results are named; the others gave an inactive call.

O=C(NCCN1CCN(c2ccccc2)CC1)c1cccc(Cl)c1	D3 antag -56
COC(=O)C1=[N+]([O-])OC(C(=O)OC)C1c1c[nH]c2ccccc12 (stereo unspecified)	D3 antag -56
Cc1oc(-c2ccccc2Cl)nc1CN1CCCCC1c1cccnc1 (stereo unspecified)	D1 antagonist -32
O=C(CSc1nc(-c2ccccc2F)nc2cc(=O)[nH]n12)Nc1cccc(C(F)(F)F)c1	none (no result: D3 antag, BCR signal inh)
Cc1cn2c(=O)cc(COC(=O)c3cccc(NC(=O)COc4ccccc4C)c3)nc2s1	none (no result: D3 antag, BCR signal inh)
Cc1csc(CNc2ncnc3ccc(-c4cccnc4)cc23)c1	BCR signal inh inconclusive (no result: D3 antag, D3 ag)
CCOC(=O)Cc1csc(NC(=O)c2ccc(S(=O)(=O)N3CCCCC3)cc2)n1	D3 ag 36.1
O=C(NCC(F)(F)F)c1cc2c(c(-c3cccc(-c4ccccc4F)c3)n1)[C@@H](CCO)N(C(=O)CC1CC1)C2	none (no result: D1 ag, D1 potentiator, BCR signal inh, D1 antagonist)
O=C(NC1=NCCS1)c1sc2cc(Cl)cc(Cl)c2c1Cl	BCR signal inh inconclusive, D1 antagonist -34
CN(C)c1ccc(/C=C2\SC(=O)N(CC(O)Cn3c4ccccc4c4ccccc43)C2=O)cc1 (stereo unspecified)	D1 ag 46, BCR signal inh inconclusive
COc1cccc(-c2nn(-c3ccc(C)cc3)cc2C(=O)N(C)CC(=O)Nc2cccc(F)c2)c1	BCR signal inh inconclusive, D1 antagonist -32 (no result: D1 potentiator)
COc1ccc(OC)c(CN2CCCC(C(=O)c3ccccc3SC)C2)c1 (stereo unspecified)	D3 antag inconclusive
O=C1CSC(=NC2CCCCC2)N1	BCR signal inh inconclusive
COc1ccc(NC(=O)c2sc3nc(C)c(C(=O)Nc4ccc(C)cc4C)c(-c4cccs4)c3c2N)cc1	none (no result: D3 antag, BCR signal inh)
COCCCNC(=O)c1cc(=O)n(Cc2ccc(Cl)cc2)c2ccccc12	D1 antagonist -31
CCC(C(=O)NC1CCN(C)CC1)c1ccccc1 (stereo unspecified)	none
O=C1CC(=C(c2ccccc2)c2ccccc2)C(=O)N1CCCN1CCN(c2cccc(Cl)c2)CC1	D3 antag inconclusive
C(=C\c1ccco1)/C1=NN(c2ccccc2)C(c2ccco2)C1 (stereo unspecified)	D1 ag 45
COc1cccc(NC(=O)CCC(=O)Nc2cccc(OC)c2)c1	D1 antagonist -31
Cc1cc(NC(=O)CSCC(=O)Nc2ccccc2Oc2ccccc2)no1	D1 antagonist -37
CCN(CC)CCN(C(=O)c1ccc2ncsc2c1)c1nc2cc3c(cc2s1)OCO3	BCR signal inh inconclusive, D1 antagonist -46
Cc1ccc(NC(=O)c2ccc3nc(Cc4ccccc4)oc3c2)cc1F	none (no result: D3 antag, BCR signal inh)
Cn1nnnc1SCCCNCc1cccc(OCc2ccccc2Cl)c1	D1 ag 108.0 (no result: D3 antag, BCR signal inh)
O=C(NCCCN1CCOCC1)c1ccc2c(c1)N(Cc1ccccc1)C(=O)c1ccccc1S2	none
CCC(=O)N1CCc2cc(S(=O)(=O)NCCC(=O)Nc3ccc(OC)c(OC)c3)ccc21	D1 antagonist -40.2 (no result: D3 antag, BCR signal inh)
CC(C)[Si]1(C(C)C)OCC2OC(n3cnc4c(N)ncnc43)C(N)C2O[Si](C(C)C)(C(C)C)O1 (stereo unspecified)	none (no result: D1 ag, D1 potentiator, BCR signal inh, D1 antagonist)
Cc1ccc(Cn2c(CNS(=O)(=O)c3ccc(C(C)(C)C)cc3)nc3cccnc32)cc1	none (no result: D3 antag, BCR signal inh)
CC(C(=O)N1CCc2ccccc21)N1CCc2ccccc2C1 (stereo unspecified)	D3 antag -86
CC(=O)Nc1cccc(C(=O)/C=C/c2ccco2)c1	D3 antag inconclusive, BCR signal inh inconclusive
Cc1ccc2c(c1)[C@@H]1[C@H](CO2)[C@H](c2ccccc2)[C@@]2(C)C(=O)N[C@H](C)C(=O)N12	D3 ag 31 (no result: D1 ag, D1 potentiator, D1 antagonist)
O=C(O)/C=C/C(=O)Nc1ccc(Oc2ccc(NC(=O)/C=C/C(=O)O)cc2)cc1	none (no result: D3 antag, D3 ag)
CNC(=O)c1ccccc1Sc1ccc2c(/C=C/c3ccccn3)n[nH]c2c1	none (no result: D3 antag, D1 ag, D1 potentiator, BCR signal inh, D1 antagonist)
O=C(OCCN1CCN(C2=NS(=O)(=O)c3ccccc32)CC1)c1ccccc1F	D1 antagonist -32
Cc1cccc(NC2=NCC(=O)N2CCc2ccccc2)c1	D1 antagonist -36.0
CCn1c(SCC(=O)NCc2cccs2)nnc1-c1cccs1	D1 antagonist -39
O=c1c2cc(F)ccc2sn1-c1ccccc1	D1 ag 39, BCR signal inh inconclusive
Cc1nc2c(c(C)nn2-c2ccccc2)c(C)c1CCC(=O)Nc1ccc(CN2CCCC2)cc1	D1 antagonist -39
Cn1c(CSCc2ccc(Cl)cc2)nnc1SCC(=O)Nc1nccs1	D1 antagonist -49
CCOc1ccc(CNC(=O)c2cnc3sc(N4CCOCC4)nn3c2=O)cc1OC	none (no result: D3 antag, BCR signal inh)
CCn1c(NCc2c[nH]c3ccccc23)nc2ccccc21	none (no result: D1 ag, D1 potentiator, BCR signal inh, D1 antagonist)
COc1ccccc1Cn1cc(C(=O)c2ccc(C)cc2)c(=O)c2cc(C)ccc21	none (no result: D3 antag, BCR signal inh)
CCc1cc(OCCCCNCc2ccccc2)ccc1Cl	D3 antag inconclusive, D1 ag 51
O=C(CCCc1ccccc1)Nc1ccnn1C1CCN(Cc2ccc(Cl)cc2)CC1	D3 antag inconclusive
CC(C)(C)OC(=O)N1CCC(c2c(C(=O)NC3CCN(Cc4ccccc4)CC3)cnn2-c2ccc(F)cc2F)CC1	none (no result: D3 antag, BCR signal inh)
O=[N+]([O-])c1ccc(NN=Cc2cccc([N+](=O)[O-])c2)cc1	D3 antag inconclusive (no result: D1 ag, D1 potentiator, BCR signal inh, D1 antagonist)
COC1=CC(=O)c2nc(Cl)ccc2C1=O	D3 antag -75 (no result: D1 ag, D1 potentiator, BCR signal inh, D1 antagonist)
COc1cccc(NC(=O)COc2ccc(Br)c(C)c2)c1	BCR signal inh inconclusive, D1 antagonist -36.5
C[C@@H]1C[C@H]2[C@@H]3CCC4=CC(=O)C=C[C@]4(C)[C@@]3(F)[C@@H](O)C[C@]2(C)[C@@]1(O)C(=O)COC(=O)c1cccc(S(=O)(=O)O)c1	none (no result: D3 antag, D1 ag, D1 potentiator, BCR signal inh, D1 antagonist)
CN(C)CCN(Cc1ccccc1)c1ccnc(N(C)C)c1C#N	none
COC(=O)CNC(=O)c1cccc(Cl)c1	D1 antagonist -32
CC(C)(C)OC(=O)NCc1nnc(-c2cc3ccccc3[nH]2)o1	none (no result: D3 antag, BCR signal inh, D3 ag)
COc1cccc(C(c2sc3nc(-c4ccco4)nn3c2O)N2CCN(c3ccccc3F)CC2)c1 (stereo unspecified)	none (no result: D3 antag, D1 antagonist)
COC1=C(OC)C(=O)C(CCCCCCCCCCO)=C(C)C1=O	BCR signal inh inconclusive, D1 antagonist -41 (no result: D3 antag)
CSc1ccc(CN2CCN(C(=O)c3ccc([N+](=O)[O-])cc3)CC2)cc1	BCR signal inh inconclusive, D1 antagonist -59.9
O=C(Oc1ccc2ccccc2c1)C1CCC1	none
COc1ccc(CN(C(=O)Nc2cccc(Cl)c2)c2ccccn2)cc1OC	none (no result: D3 antag, BCR signal inh)
COc1ccc(N(CC(=O)NC2CCCCC2)C(=O)CCC(=O)Nc2nc(C)cs2)cc1OC	D1 antagonist -45
